Data: PubChem BioAssay (NCATS)
“And” between values parts separate entries of the source, which are not always exact repeats. Equal entries are not always repeated. Results filed as inconclusive are left out. A number with no mark means an inactive call. The source made the active and inactive calls. The call rests on the fitted dose curve; in most records, active means well fitted curve in the direction sought with a large enough effect; inconclusive means small, poorly fitted or top-dose-only effect, or another doubt; inactive means no such curve, though single readings can be large; an effect the other way counts as inactive or inconclusive.

Experiments:
[1] = Viability qHTS for spleen associated tyrosine kinase inhibitor (SYKi) naive MV4-11 cells (AID 1963823); further: nearly all actives have a fitted effect of over 40% in size
How it was run: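 CellTiter-Glo luminescence, 10 min room-temperature incubation, gave viability. Cells: naive MV4-11 (500/well), treated 72 hr at 37 C, 5% CO2.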

[2] = Viability qHTS for spleen associated tyrosine kinase inhibitor (SYKi) drug resistant MV4-11 cells (AID 1963824); further: nearly all actives have a fitted effect of over 35% in size
How it was run: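 CellTiter-Glo luminescence, read 10 min after reagent addition, reports viability after a 72 hr compound exposure. Cells are an MV4-11 line made resistant to SYK inhibition, seeded at 500 per well onto compound-containing plates.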

[3] = Quantitative highthroughput screen to assess conditional lethalithy of NOMO1 cells grown in Human Plasma-Like Medium with dialyzed fetal bovine serum (HPLM+ds) (AID 1963878); further: nearly all actives have a fitted effect of over 35% in size
How it was run: (§1)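 Each medium arm—HPLM with 10% dialyzed FBS, or RPMI1640 with 5 mM glucose and 10% untreated or dialyzed FBS—was screened against an 11-point, 3-fold compound titration for 48 h at 37 °C, with CellTiter-Glo luminescence as endpoint.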

[4] = Quantitative highthroughput screen to assess conditional lethalithy of SEM cells grown in Human Plasma-Like Medium with dialyzed fetal bovine serum (HPLM+ds) (AID 1963882); further: nearly all actives have a fitted effect of over 35% in size
How it was run: as §1

[5] = Cellular viability qHTS for adrenocortical cancer (ACC) cell line SW-13 (AID 1963989); conditions: SW-13 ACC cells viability, CellTiter-Glo, 48 h; activity (max response): stronger effect = lower value; further: nearly all actives have a fitted effect of over 65% in size;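 on activity (max response): cells grown in serum-free medium with ITS supplement; on the % scale 0 is the no-effect control and ±100 the full control effect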
How it was run: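 SW-13 cells in ITS-supplemented serum-free DMEM were plated overnight, then exposed for 48 h at 37C to compound titrations (up to 46 uM final). Viability was read by CellTiter-Glo luminescence; four-parameter logistic fits gave IC50 and efficacy.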

[6] = Cellular viability qHTS for adrenocortical cancer (ACC) cell line NCI-H295R (AID 1963990); further: nearly all actives have a fitted effect of over 60% in size
How it was run: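 Luminescent ATP read-out (CellTiter-Glo, 20 min RT) after 48 h drug exposure of NCI-H295R cells; a titration up to 46 uM final. Data normalized to doxorubicin (100% inhibition) and DMSO (0%); 4-parameter fit gives IC50, max response.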

[7] = Quantitative highthroughput screen to assess conditional lethalithy of SEM cells grown in RPMI1640 with unreated serum (RPMI+s) (AID 1963883); further: nearly all actives have a fitted effect of over 35% in size
How it was run: as §1

[8] = Quantitative highthroughput screen to assess conditional lethalithy of SEM cells grown in RPMI1640 with dialyzed fetal bovine serum (RPMI+ds) (AID 1963884); further: nearly all actives have a fitted effect of over 35% in size
How it was run: as §1

[9] = Quantitative highthroughput screen to assess conditional lethalithy of P12 Ichikawa cells grown in Human Plasma-Like Medium with dialyzed fetal bovine serum (HPLM+ds) (AID 1963879); conditions: Potency: viability; further: nearly all actives have a fitted effect of over 35% in size; on Viability: series mostly up to about 46 µM
How it was run: as §1

[10] = Quantitative highthroughput screen to assess conditional lethalithy of P12 Ichikawa cells grown in RPMI1640 with dialyzed fetal bovine serum (RPMI+ds) (AID 1963880); conditions: Potency: P12-Ichikawa viability; further: nearly all actives have a fitted effect of over 35% in size;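 on Viability: 100% = DMSO wells and 0% = empty wells on each plate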
How it was run: as §1

[11] = Quantitative highthroughput screen to assess conditional lethalithy of P12 Ichikawa cells grown in RPMI1640 with untreated serum (RPMI+s) (AID 1963881); conditions: Potency: viability; further: nearly all actives have a fitted effect of over 35% in size;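 on Viability: series mostly up to about 46 µM; 100% = DMSO wells and 0% = empty wells without cells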
How it was run: as §1
Potency means the concentration at half of the fitted maximal effect.

SMILES	Potency [1]	Potency [2]	Potency [3]	Potency [4]	activity (max response) [5] [%]	Potency [6]	Potency [7]	Potency [8]	Potency [9]	Potency [10]	Potency [11]	Potency [5]
CN1CCN(c2cc(C(=O)Nc3ccc4c(c3)-c3c(c(C(N)=O)nn3-c3ccc(F)cc3)CC4)c(Cl)cn2)CC1	4.11 µM (active)	2.59 µM (active)	26.4 µM (active)	23.5 µM (active)	-15.3	25.1 µM (active)	–	–	–	–	–	–
CNC(=O)c1c(F)cccc1Nc1nc(Nc2cc3c(cc2OC)CCN3C(=O)CN(C)C)nc2[nH]ccc12	2.59 µM (active) and 4.68 µM (active)	2.91 µM (active) and 4.68 µM (active)	16.6 µM (active)	0.59 µM (active)	–	1.12 µM (active)	0.469 µM (active)	0.296 µM (active)	–	–	–	–
Nc1ccc(C(=O)c2cc3c(ccc4ccccc43)[nH]2)cc1	4.28 µM (active)	4.81 µM (active)	–	2.96 µM (active)	–	2.51 µM (active)	3.72 µM (active)	2.96 µM (active)	2.96 µM (active)	5.9 µM (active)	3.32 µM (active)	2.24 µM (active)
NC(=O)[C@H]1CCS[C@@H]2C[C@]3(CCCN3C(=O)Cc3ccc(NC(=O)COc4ccc(Cl)cc4Cl)cc3)C(=O)N12	3.26 µM (active)	2.91 µM (active)	–	–	–	3.98 µM (active)	–	1.86 µM (active)	0.588 µM (active)	1.48 µM (active)	1.17 µM (active)	–
Nc1ncnc2c1c(-c1cccc(OCc3ccccc3)c1)cn2C1CC(CN2CCC2)C1 (configuration not stated)	0.58 µM (active)	0.92 µM (active)	–	–	12.1	inactive	–	–	inactive	inactive	inactive	–
